The values that follow come from PubChem BioAssay (NCI).

What all share (experiment): NCI-60 one-dose screen, 48 h (100 = growth as untreated, 0 = no growth, -100 = all killed)
Common to all, as to conditions: 10 µM

The subject of test [1] is DU-145 prostate.
Test [2] deals with K-562 leukemia.
Test [3] concerns MALME-3M melanoma.
Test [4] deals with MDA-MB-231 breast.
In test [5] the test system is RXF 393 renal.
Test [6] concerns SF-268 CNS.
The test system of test [7] is SF-295 CNS.
The subject of test [8] is SF-539 CNS.
Test [9] relates to UACC-257 melanoma.
Test [10] relates to M14 melanoma.

Compounds without any hit were thinned out: in the full panel of roughly 83,000, 20% have a hit.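 Each cell line was grown in a 96-well plate and treated with one concentration of compound for 48 hours. Values below 10 were considered active.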 Values without a mark were called inactive. Activity calls are given as the source filed them.

In the case of `C=C1CCC2C3(C)COC(c4cccc(F)c4)OC3CCC2(C)C1CC(O)C1=CCOC1=O` (centres undefined), the growth is 72.8% in test [1]; 24.1% in [2]; 90.8% in [3]; 67.5% in test [4]; 57.2% in test [5]; 106% in test [6]. Further, the results for the growth in test [7], in test [8] and in test [9] were 74.5%, 84.8% and 72.7%, respectively.

For the molecule `Cc1cc2nc3c4ccccc4n(CCO)c3nc2cc1C`, the growth in [1] is 58%; in test [2], 74.4%; in [3], 37.8%; in test [4] it was 18.5%; in test [5] it was 38.6%; in test [6], 78.1%. The growth in test [7] is 66%; in test [8], 37.1%; in [9], 91.7%; in [10] it was 84.6%.

In the case of `Cc1ccc(F)cc1N/C=c1\s/c(=C(\C#N)C(=O)Nc2ccccc2)n(-c2ccccc2)c1=O`, the growth was 54.5% in test [1]; 83.4% in [2]; 53% in test [3]; 2.68% (active) in [4]; 6.54% (active) in test [5]; 69.5% in test [6]. Further, the figures for the growth in test [7], in test [8] and in test [9] were 47.8%, 27% and 99%, respectively.

In the case of `COc1cc2c(cc1OC)/C(=C\c1sc(Nc3ccc(O)cc3)nc1O)C(C(=O)O)=N2`, the growth is 6.39% (active) in [1]; 11.2% in test [2]; 12.8% in test [3]; 29.8% in test [4]; 25% in test [5]; 54.2% in test [6]. In addition, the growth was 11.9% in [7], -20.2% (active) in [8], 48.8% in test [9] and 4.93% (active) in test [10].

Take `O=C(c1ccc(O)cc1)C1[C@H](c2ccc(Br)cc2)[C@@H](c2ccccc2)NC12C(=O)Nc1ccccc12` (some centres undefined): the growth in test [1] is 49.1%; in test [2] it was 35.3%; in test [3], 43.6%; in test [4] it was -40.8% (active); in [5], -16.4% (active); in test [6], 35.5%. Besides, the growth in test [7] is 29.9%; in test [8], 41.2%; in [9], 75.9%; in [10] it was 51.7%.

Take `COc1cccc(-c2ccc(/C=N/NC(=O)c3[nH]c4ccc(Br)cc4c3-c3ccccc3)o2)c1`: the growth was 25.9% in test [1]; 3.8% (active) in [2]; 47.5% in [3]; 23.6% in test [4]; 26.1% in [5]; 33.5% in test [6]. The growth is -14.6% (active) in [7], -67.7% (active) in test [8], 36.9% in [9] and 16.7% in test [10].

For `CC1=N/C(=C\c2ccc(N(C)C)cc2)C(=O)N1CCc1ccc(S(N)(=O)=O)cc1`, the growth was 112% in [1]; 90.6% in test [2]; 93.4% in test [3]; 96.4% in test [4]; 88.9% in test [5]; 102% in [6]. Further, the figures for the growth in test [7], in [8] and in test [9] were 99.7%, 98% and 87.1%, respectively.

`CC(=O)Nc1ccc(-n2cnc3cc(-c4ccc(O)cc4)ccc32)cc1F`: the growth in [1] was 34%; in [2], 6.14% (active); in test [3], 65.6%; in [4], 34.7%; in test [5] it was -0.397% (active); in test [6] it was 40.6%. Further, the growth is 2.75% (active) in test [7], -5.18% (active) in [8], 59.8% in test [9] and 35.5% in test [10].

As for `O=C(c1ccc(Cl)cc1)C1[C@H](c2ccccc2Br)[C@@H](c2ccccc2)NC12C(=O)Nc1ccc(Br)cc12` (some centres undefined), the growth in test [1] was 29.7%; in [2] it was 6.68% (active); in test [3] it was 50.1%; in [4], 2.81% (active); in [5] it was -26.1% (active); in test [6] it was 32.7%. Also, the growth in test [7] is 14.9%; in [8], 30.2%; in test [9], 10.3%; in test [10], 27.5%.

As to `COC[C@@H](CC(C)C)N=C1N/C(=C\c2ccc3ncsc3c2)C(=O)N1C`, the growth is 20.9% in test [1]; 17.7% in test [2]; 7.51% (active) in [3]; 0.748% (active) in test [4]; -19.2% (active) in test [5]; 19.1% in test [6]. Moreover, the growth in test [7] was 23.2%; in test [8] it was -15.6% (active); in [9], 6.69% (active).

Turning to `COc1cc2oc(-c3cccc(C(=O)Nc4ccc(Cl)cc4)c3)cc(=O)c2c(OCCNC(=O)CNC(=O)OC(C)(C)C)c1OC`, the growth in test [1] is 77.5%; in [2], 46%; in [3], 65%; in test [4], 30.1%; in [5], -17.7% (active); in [6], 81.8%. For the same molecule, the growth is 50.6% in [7], 67.3% in test [8], 80.8% in test [9] and 60.2% in test [10].

Consider `COc1ccc(N(C)c2cc(C#N)nc3ccccc23)cc1/C=C/C(=O)NO`, for which the growth was 16.7% in test [1]; 4.1% (active) in [2]; -56.5% (active) in test [3]; -73.5% (active) in [4]; -82.2% (active) in test [5]; -30% (active) in [6]. The growth was -73.8% (active) in test [7], -89.6% (active) in test [8], -26.2% (active) in test [9] and 2.45% (active) in test [10].

Consider `C=CC(=O)Nc1ccc(C(=O)/C=C/c2ccc(N(C)CCF)cc2)c(O)c1`, for which the growth in [1] was -51.2% (active); in [2] it was 9.77% (active); in test [3], -50.1% (active); in test [4] it was 17%; in test [5], -82.4% (active); in test [6] it was -19.7% (active). Also, the growth in test [7] was -4.58% (active); in test [8], -81.5% (active); in test [9], -61.6% (active).

For the molecule `N#Cc1c(Cl)nc(SCc2ccc(F)cc2)nc1-c1ccc(F)cc1`, the growth in test [1] is 92.5%; in test [2] it was 69.8%; in test [3], 112%; in test [4], 94.6%; in [5], 89.7%; in test [6], 96.2%. Besides, the growth in test [7] is 90%; in test [8], 91.9%; in test [9] it was 100%.
